Results from PubChem BioAssay AID624305 (National Center for Advancing Translational Sciences (NCATS), 2012).
Results filed as inconclusive are left out. A number with no mark means an inactive call. Activity calls are given as the source filed them. Calls come from the whole dose curve; as a rule, active = well fitted activation curve with a large enough effect; inconclusive = small, poorly fitted or top-dose-only effect; inactive = no such curve, though single readings can be large or run the other way.

Assay: qHTS assay for re-activators of p53 using a Luc reporter: Hit Validation; note: nearly all actives have a fitted effect of over 75% in size; for activation: 0% is about no effect
Summary of the method: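 Hit confirmation with a 1:5 dilution series, at 37 deg C for 24 hrs, in H1299 cells co-expressing temperature-sensitive p53-A138V and p53-responsive luciferase. Nocodazole served as control; luminescence read after 10 min with detection reagent.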
Potency is the fitted concentration of half-maximal effect.

Row | Compound | Potency | activation
1 | O=C(CSc1nc2ccccc2c(=O)[nH]1)c1ccc(O)c(O)c1 | inactive | 
2 | Cc1ccc2nc(-c3ccc(NC(=O)COC(=O)c4cncc(Br)c4)cc3)sc2c1 | 0.146 µM (active) | 
3 | COc1ccc(N2CCN(C3CCCN(Cc4cccc(OC)c4)C3)CC2)cc1 (stereo not drawn) | inactive | 
4 | COc1ccc(-c2cc(=O)c3ccccc3s2)cc1 | 4.11 µM (active) | 
5 | COc1ccc2oc(-c3cccc(NC(=O)CSc4ccc(Cl)cc4)c3)nc2c1 |  | -2.44% [at 9.22 µM]
6 | CCOc1ccc2c(c1)C(=NNC(=O)c1ccncc1)c1cc(OCC)ccc1-2 | inactive | 
7 | O=C(Nc1ccc(Br)cn1)c1cccc(-c2cc3ccccc3oc2=O)c1 | 16.4 µM (active) | 
8 | O=C(CNS(=O)(=O)c1cccc(Cl)c1)Nc1ccc(-c2nc3ccccc3s2)cc1 | 16.4 µM (active) | 
9 | Cn1c(=N)n(CC(=O)c2ccc(Cl)c(Cl)c2)c2ccccc21 | 0.58 µM (active) | 
10 | CCOC(=O)c1c(C)[nH]c(C(=O)OCCOc2ccccc2C)c1C | 1.3 µM (active) | 
11 | CN(C)c1ccc(CNC2CC(C)(C)NC(C)(C)C2)cc1 | inactive | 
12 | Cc1cc(NC(=O)c2ccc3nccnc3c2)ccc1Br | 4.11 µM (active) | 
13 | Cc1ccc(CNc2cc(C(=O)O)ccc2Cl)s1 | inactive | 
14 | CC(=O)c1ccc(Nc2ncnc3c2oc2ccccc23)cc1 | 1.64 µM (active) | 
15 | COCCn1c(SCC(=O)Nc2ccc(N3CCOCC3)cc2)nc2ccccc21 | inactive | 
16 | Cc1cc(F)ccc1NC(=O)Nc1ccc2c(c1)OCO2 | inactive | 
17 | Cn1c(C(=O)Nc2ccc3c(c2)OCCO3)cc2sccc21 | 5.8 µM (active) | 
18 | Clc1cccc(Cl)c1CSc1nnc2ccccn12 | inactive | 
19 | Cc1ccc(NC(=O)/C(Cl)=C/c2ccccc2)cc1C | 2.06 µM (active) | 

Row | Compound | Potency | activation
20 | CCOCC(=O)Nc1nc2ccc(OCC)cc2s1 | 16.4 µM (active) | 
21 | CC(C)(C)c1ccc(S(=O)(=O)N2CCSC2)cc1 |  | -4.43% [at 9.22 µM]
22 | COc1cc(C(C)=O)ccc1Oc1ncnc2c1cnn2-c1ccc(F)cc1 | inactive | 
23 | Cc1cccc(-n2c(C)cc(/C=N\NC(=O)c3cccs3)c2C)c1 | 1.16 µM (active) | 
24 | COc1nnc(-c2ccc(C)c(S(=O)(=O)N(C)C)c2)c2ccccc12 | inactive | 
25 | COc1ccc(CCC(C)NCC(C)c2ccccc2)cc1 (stereo not drawn) | inactive | 
26 | O=C(CSc1nnc(-c2ccc(F)cc2)c2ccccc12)Nc1ccccc1 | inactive | 
27 | Cc1cc2[nH]c3ccccc3c2c(C)n1 | inactive | 
28 | O=C(Oc1ccc2ccccc2c1Cl)N1CCCCCC1 | 5.8 µM (active) | 
29 | CCOC(=O)c1sc(NC(=S)NC(=O)c2ccco2)nc1C | inactive | 
30 | O=C(NNC1=C(C(=O)C(F)(F)F)CCC1)c1cccc(O)c1 | inactive | 
31 | Cc1ccc(-c2cc(-c3ccccc3Cl)[nH]n2)c(O)c1 | 14.6 µM (active) | 
32 | Cc1cccc(NC(=O)Nc2ccc(C)cc2Br)c1 | 16.4 µM (active) | 
33 | O=C(O)CCCC(=O)NCCc1ccncc1 | inactive | 
34 | N#C/C(=C\c1ccccc1[N+](=O)[O-])c1nc(C2CC2)cs1 | 23.1 µM (active) | 
35 | Cc1cccc2nc(CSC(=N)N)c(Br)n12 |  | 3.7% [at 9.22 µM]
36 | COc1cc(NC(=O)CN2C(=O)COc3ccc(S(=O)(=O)N4CCCC4)cc32)cc(OC)c1 | inactive | 
37 | Cc1nn2cc(-c3ccc(-c4ccccc4)cc3)nc2s1 | 0.184 µM (active) | 
38 | CCOc1ccc(-n2c(SCc3nc(-c4cccs4)no3)nnc2-c2ccncc2)cc1 | inactive | 
